Compound activity from PubChem BioAssay.
The list is not random: actives were taken first. Their share in the collection is about 19%.
Lassa entry inh = qHTS for Inhibitors of binding or entry into cells for Lassa Virus; 300,000 compounds, 1.2% hits; Potency, µM (titrated, usually from 37.9 µM), actives largely listed as inhibitors; Lassa virus pseudotype entry inhibition, cell reporter; calls by dose curve; tested in HEK293 cells; further: nearly all actives have a fitted effect of over 50% in size
Marburg entry inh = qHTS for inhibitors of binding or entry into cells for Marburg Virus | Marburg virus pseudotyped entry inhibition, cell reporter | Potency, µM (doses to about 37.8 µM), actives largely listed as inhibitors | 300,000 compounds, 1.8% hits | AID 540276, 2011; calls by dose curve; tested in HEK293 cells
Pf growth 48h = Primary qHTS for delayed death inhibitors of the malarial parasite plastid, 48 hour incubation; P. falciparum luciferase growth in erythrocytes, 48 h; Potency, µM (doses to about 28.7 µM), actives largely listed as inhibitors; 310,000 compounds, 5.9% hits
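A one-generation exposure of luciferase-tagged malaria parasites in RPMI 1640/Albumax erythrocyte culture, 37 C and 5% CO2. Inhibition is inferred from decreased luminescence after adding detection reagent.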
Cycloheximide cs = Cycloheximide Counterscreen for Small Molecule Inhibitors of Shiga Toxin; max response, %; AID 2314, 2010; cell reporter, cycloheximide protein synthesis inhibition counterscreen; 300,000 compounds, 12% hits; in the data active means max response mostly above about 13%, no sharp cut-off; inactive means mostly below about 14%; further: read at 38.3 µM for the half of the compounds with a filed dose
Pf growth 96h = Primary qHTS for delayed death inhibitors of the malarial parasite plastid, 96 hour incubation. P. falciparum luciferase reporter growth, 96 h. Potency, µM (series often up to 28.7 µM), most hits filed as inhibitors. 320,000 compounds, 6.9% hits. AID 504834, 2011
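Infected RBCs, 2% Hct / 0.05% parasitemia final; luciferase-reporter P. falciparum; cpd 96 h, 37 C, 5% CO2; luciferase detection reagent; luminescence.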
Shiga inhibitor = A qHTS for Small Molecule Inhibitors of Shiga Toxin; Vero cells, Shiga toxin protein synthesis inhibition reporter; inhibition, % at 38.7 µM; 290,000 compounds, 9.2% hits; in the data active means inhibition mostly above about 28%, no sharp cut-off; inactive means mostly below about 43%
Of the large screens only hits and unclear results are named; the others gave an inactive call. Unless noted, the call rests on the fitted dose curve; in most records, active means well fitted inhibition curve with a large enough effect; inconclusive means small, poorly fitted or top-dose-only effect, or another doubt; inactive means no such curve, though single readings can be large or run the other way.

Cc1[nH]c2ccccc2c1C(Nc1nccs1)c1ccncc1 (stereo unspecified)	Pf growth 96h inconclusive
COC(=O)c1ccc(NC(=O)C2CCCN2C(=O)OCc2ccccc2)cc1 (stereo unspecified)	Pf growth 96h 5.9µM (no result: Lassa entry inh, Marburg entry inh)
O=C(CN1CCNCC1)Nc1ccc(Oc2ccccc2)cc1	Marburg entry inh inconclusive
CCOC(=O)c1c(C)n(C)c2ccc(OC(C)=O)cc12	Pf growth 96h inconclusive
CCOc1ccc2nc(C)cc(Nc3ccc(N4CCOCC4)cc3)c2c1	Marburg entry inh inconclusive, Pf growth 48h 2.1µM, Pf growth 96h 2.6µM
O=C(Nc1ccccc1-c1nc2ccccc2[nH]1)c1ccc(S(=O)(=O)N2CCCCC2)cc1	Pf growth 48h inconclusive, Pf growth 96h 2.9µM
Cc1cc2oc(=O)cc(CN3CCC(C)CC3)c2c(C)c1Cl	Marburg entry inh inconclusive
C[C@@]12CCC3[C@@](CCC4[C@@]3(C)CCC[C@@]4(C)C(=O)NCc3ccccc3)(CC1=O)C2 (stereo partly specified)	none (no result: Lassa entry inh, Marburg entry inh, Cycloheximide cs, Shiga inhibitor)
CCCC(C(=O)Nc1ccc(S(=O)(=O)N2CCOCC2)cc1)c1ccccc1 (stereo unspecified)	Pf growth 48h 13µM, Pf growth 96h 9.3µM (no result: Lassa entry inh, Marburg entry inh, Cycloheximide cs, Shiga inhibitor)
CCN(CC)C(=O)CSc1nc(N)c2c3c(sc2n1)CC(C)CC3 (stereo unspecified)	Lassa entry inh inconclusive, Marburg entry inh inconclusive, Cycloheximide cs 21, Pf growth 96h inconclusive, Shiga inhibitor 57 (no result: Pf growth 48h)
CCN(CC)Cc1cc(Nc2c3ccccc3nc3c4ccccc4n(C)c23)cc(CN(CC)CC)c1O	Lassa entry inh 11.2µM, Marburg entry inh inconclusive (no result: Pf growth 48h, Cycloheximide cs, Pf growth 96h, Shiga inhibitor)
CC1(C)CCCN(C(=O)c2ccc3c(c2NCCO)C(=O)c2ccccc2C3=O)C1	Lassa entry inh inconclusive, Marburg entry inh inconclusive, Pf growth 48h 13µM, Pf growth 96h inconclusive
CCOc1ccc2nc(NC(=O)C(CC)Sc3nc(C)cc(=O)[nH]3)sc2c1 (stereo unspecified)	Marburg entry inh inconclusive, Cycloheximide cs 29, Shiga inhibitor 90 (no result: Pf growth 96h)
CCOC(=O)c1[nH]c(C)c(C(=O)O)c1C	none (no result: Lassa entry inh, Pf growth 48h)
COc1cccc(NC(=O)CN(C)C(=O)c2ccc(COc3ccccc3)o2)c1	Pf growth 48h 15µM, Pf growth 96h 15µM (no result: Lassa entry inh, Marburg entry inh, Cycloheximide cs, Shiga inhibitor)
Cc1ccc(-c2nc3cnccn3c2Nc2c(C)cccc2C)o1	none (no result: Lassa entry inh, Marburg entry inh, Pf growth 48h)
Cc1ccc(Cc2cn3cc(-c4ccccc4)nc3s2)cc1	Marburg entry inh inconclusive (no result: Pf growth 48h, Cycloheximide cs, Pf growth 96h, Shiga inhibitor)
Cn1cc([C@@H]2C[C@H]3CN(Cc4cccc(Cl)c4)C(=O)[C@]34CCCN24)c(-c2ccccc2)n1	Lassa entry inh inconclusive, Marburg entry inh inconclusive, Pf growth 96h 2.9µM
COc1cccc(C(=O)N(CN2CCCC2=O)c2cccc(Cl)c2)c1OC	Lassa entry inh inconclusive
O=C(NCc1ccccc1)c1ccc(S(=O)(=O)N2CCCc3ccccc32)cc1	Lassa entry inh inconclusive, Marburg entry inh inconclusive, Pf growth 96h inconclusive
CN(Cc1ccccc1)c1nc2c(c(=O)[nH]c(=O)n2C)n1CCOc1ccccc1	Lassa entry inh inconclusive, Marburg entry inh inconclusive, Pf growth 48h 9.28µM, Pf growth 96h inconclusive
Cc1cc(NC(=O)Nc2ccc(OCc3ccccc3)cc2)n(C)n1	Lassa entry inh inconclusive
COc1ccccc1CC(=O)Nc1ccc2nc(C)sc2c1	Cycloheximide cs 25, Shiga inhibitor 80
Cc1cc(C)cc(NC(=O)C2CCN(S(=O)(=O)c3cccc4nonc34)CC2)c1	none (no result: Marburg entry inh, Pf growth 48h, Cycloheximide cs, Pf growth 96h, Shiga inhibitor)
CN(CCCCCCCCC(=O)/C=N/O)Cc1ccccc1	Lassa entry inh inconclusive, Marburg entry inh inconclusive, Pf growth 96h 2.6µM (no result: Pf growth 48h)
COc1ccc(CNC(=O)c2cc(S(=O)(=O)N3CCCCC3)ccc2N2CCOCC2)cc1OC	none (no result: Pf growth 48h, Cycloheximide cs, Pf growth 96h, Shiga inhibitor)
COCCNC(=O)c1c(N)n(-c2ccccc2)c2nc3ccccc3nc12	Pf growth 48h inconclusive, Pf growth 96h inconclusive
Cc1cccc(-c2noc(CN(C)C(=O)c3ccco3)n2)c1	Marburg entry inh inconclusive, Cycloheximide cs 30, Shiga inhibitor 154
Cc1ccc(Nc2nc(N)c3ccccc3n2)cc1C	Pf growth 48h inconclusive, Cycloheximide cs 20, Pf growth 96h inconclusive, Shiga inhibitor 37 (no result: Lassa entry inh, Marburg entry inh)
CN(C)C1(CNC(=O)Nc2ccccc2)CCCCC1	none
Cc1cccc(-c2nsc(SCC(=O)Nc3nccs3)n2)c1	Pf growth 48h inconclusive
O=C(CCN1C(=O)/C(=C/c2ccc(F)cc2)SC1=S)NCCCn1ccnc1	none (no result: Lassa entry inh, Marburg entry inh)
O=c1c2c(nc3cc(-c4ccc(Cl)cc4)[nH]n13)CCS2	Cycloheximide cs 51
CCOc1cccc(C(=O)Nc2ccccc2N2CCN(C(=O)C(C)C)CC2)c1	Lassa entry inh inconclusive, Marburg entry inh inconclusive, Pf growth 48h 9.3µM, Pf growth 96h 13µM
C(#Cc1ccccc1)CN1CCCCC1	Pf growth 48h inconclusive
COCCCn1c(SCC(=O)N2CCOCC2)nc2cc(Cl)ccc2c1=O	Pf growth 48h 10µM (no result: Lassa entry inh, Marburg entry inh, Cycloheximide cs, Shiga inhibitor)
Cc1oc(S(=O)(=O)N2CCCCC2)cc1NC(=O)Nc1ccccc1	Pf growth 96h inconclusive
Cc1ccc(-c2cc(N)n(-c3ccc(C)cc3)n2)cc1	Lassa entry inh inconclusive, Cycloheximide cs 31, Shiga inhibitor 57
COc1ccc(N2CC(O)=C(c3nc4ccccc4s3)C2=N)cc1	Lassa entry inh inconclusive, Marburg entry inh inconclusive, Cycloheximide cs 19.7
Cc1csc2nc(CNC(=O)c3ccco3)cn12	Cycloheximide cs 35.1, Shiga inhibitor 56.4
C/C(=N\NC(=O)c1ccco1)c1cc(Cl)sc1Cl	Cycloheximide cs 24.7, Shiga inhibitor 71.2 (no result: Lassa entry inh, Marburg entry inh)
O=C(CCC(=O)Nc1ccc(F)cc1)N/N=C/c1ccccc1	Pf growth 96h 1.5µM (no result: Lassa entry inh, Marburg entry inh)
O=C(CC1SCCNC1=O)Nc1ccc(F)c(Cl)c1 (stereo unspecified)	Lassa entry inh inconclusive
COC(CNC(=O)CCCn1nnnc1CN1CCOCC1)c1cccs1 (stereo unspecified)	none
O=C(O)c1c2c(nc3ccccc13)/C(=C/c1ccc(O)cc1)CC2	none (no result: Lassa entry inh, Marburg entry inh)
OCCC1CN(Cc2ccon2)CCN1CCc1ccccc1 (stereo unspecified)	Pf growth 96h 13.1µM
O=C(NCCSc1ccccc1)c1ccc(Br)cc1	Lassa entry inh 13µM, Marburg entry inh inconclusive, Cycloheximide cs 48, Pf growth 96h inconclusive, Shiga inhibitor 81
CN1CCN(C(=O)C2=C[C@@H](c3csc4ccccc34)C[C@@H](OCc3ccc(CO)cc3)O2)CC1	Pf growth 48h inconclusive, Pf growth 96h inconclusive (no result: Lassa entry inh, Marburg entry inh)
CCC(C)NC(=O)C1CCN(S(=O)(=O)c2ccc(Br)s2)CC1 (stereo unspecified)	Pf growth 48h inconclusive, Pf growth 96h 10µM
COc1ccccc1NS(=O)(=O)c1cccc(C(=O)NCC(c2ccco2)N2CCCCC2)c1 (stereo unspecified)	Pf growth 48h 5.2µM, Pf growth 96h inconclusive (no result: Cycloheximide cs, Shiga inhibitor)
O=C(Nc1ccc2c(c1)OCO2)c1cc2ncc(Br)cn2n1	none
